About 83,000 compounds went through this panel and 20% of them were active in at least one assay; those are over-represented in the sample as a whole.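 Plates (96-well) were seeded with cells, treated with compound at one concentration, and incubated for 48 hours before percent growth was determined.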 A number with no mark means an inactive call. Activity calls are given as the source filed them. How the source made its calls: active means growth percent below 10; inactive means the rest.

This assay concerns MDA-MB-468 breast. Briefly: NCI-60 one-dose screen, 48 h (100 = growth as untreated, 0 = no growth, -100 = all killed). As to conditions: 10 µM unless noted.
On to `O=C1c2cc(Cl)ccc2S(=O)(=O)c2c(NCCCNCCO)nc3ccccc3c21`, for which the growth is -14.1% (active).

In the case of `COc1ccc(C2C=C(c3ccc(Cl)c(Cl)c3)N=C3SC(C)=CN32)cc1OC` (configuration not stated), the growth was 53.1%.

With `CNS(=O)(=O)Nc1nccc(Cc2c(C)c3ccc(Oc4ncccn4)cc3oc2=O)c1F`, the growth is 62.9%.

Consider `CC(=O)OC/C(C)=C\CC(C)COC(C)=O` (configuration not stated), for which the growth is 98.5%.

Take `CCOC(=O)NCCCC(=O)NCCc1ccccc1`: the growth is 105%.

`Cc1cc(-c2ccc(N=Nc3ccc4c(S(=O)(=O)O)cc(S(=O)(=O)O)c(N)c4c3O)c(C)c2)ccc1N=Nc1ccc2c(S(=O)(=O)O)cc(S(=O)(=O)O)c(N)c2c1O`: the growth was 98.2%.

As for `CC(=O)N[C@@H](CNC(=O)c1cc(NC(=O)c2cc(NC(=O)c3cc(NC(=O)c4nccn4C)cn3C)cn2C)cn1C)CC(=O)Nc1cn(C)c(C(=O)Nc2cc(C(=O)Nc3cc(C(=O)Nc4cc(C(=O)NCCCN(C)CCCNC(=O)c5cccc(C(=O)O)c5)n(C)c4)n(C)c3)n(C)c2)n1`, the growth was 71.5%.

Regarding `O=c1nc(-c2ccccc2)c2cc(-c3ccc(N4CCOCC4)cc3)ccc2[nH]1`, the growth was 77.4%.

Regarding `CC(CCc1ccc(Cl)c(Cl)c1)NCc1ccc(C(C)(C)C)cc1` (configuration not stated), the growth is 30.8%.

For the molecule `COc1ccc(C(=O)C2=CC(=O)C(=O)C2)cc1OC`, the growth is 108%.

With `c1ccc2c(-c3nc(N4CCOCC4)c4c5c(sc4n3)CCCCCC5)cccc2c1`, the growth was 95.1%.

With `COc1ccc(Cn2cc(C(=O)N=Nc3c(O)[nH]c4c(Cl)cccc34)nn2)cc1`, the growth is 98.6%.

(Values after PubChem BioAssay (NCI).)
